Measurements: PubChem BioAssay (NCATS)
Unmarked numbers belong to inactive results. Results filed as inconclusive are left out. Where a call stands in place of a potency, no number is given. The source made the active and inactive calls. Unless noted, calls follow the shape of the dose curve; as a rule, active = well fitted curve in the direction sought with a large enough effect; inconclusive = small, poorly fitted or top-dose-only effect, or another doubt; inactive = no such curve, though single readings can be large; an effect the other way counts as inactive or inconclusive.

Tests used:
[1] = molecular target: Beta-2 adrenergic receptor (Homo sapiens) (UniProt P07550); test: qHTS validation assay of beta-arrestin-biased ligands of beta2-adrenergic receptor (AID 485366)
Method in brief: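 Tango cells (recombinant beta2-AR with recombinant beta-arrestin; recruitment releases tTA driving luciferase) were treated with compounds titrated up to 46 microM for 18 hr at 37 degrees C. Luminescence gave %Activity, and concentration-response curves were curve-classified.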

[2] = molecular target: ATP-dependent 6-phosphofructokinase (Trypanosoma brucei brucei) (UniProt O15648); test: qHTS Validation Assay to Find Inhibitors of T. brucei phosphofructokinase (AID 485368)
Method in brief: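 Compounds (up to 57 uM, titration series) were pinned into substrate buffer, then 1.25 nM PFK added; after 45 min at room temperature, ADP product was quantified by ADP-Glo luminescence and concentration-response curves fitted.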

[3] = Quantitative high throughput screen for delayed death inhibitors of the malarial parasite plastid, 96 hour incubation (AID 488745); also: nearly all actives have a fitted effect of over 70% in size; also: potency is read from the fitted curve at half-maximal effect
Method in brief: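 Luciferase-expressing P. falciparum in erythrocytes (2% hematocrit, 0.1% parasitemia) incubated with compound for 96 h at 37 C, 5% CO2, in RPMI 1640 with 0.5% Albumax. Growth inhibition read as decreased luminescence.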

[4] = Quantitative high throughput screen for delayed death inhibitors of the malarial parasite plastid, 48 hour incubation (AID 488752); also: nearly all actives have a fitted effect of over 65% in size; also: potency is read from the fitted curve at half-maximal effect
Method in brief: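 Erythrocytes infected with firefly luciferase-expressing P. falciparum (2% hematocrit, 0.1% parasitemia) cultured with compound for 48 h at 37 C, 5% CO2, in RPMI 1640/0.5% Albumax. Growth inhibition read as loss of luminescence.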

[5] = molecular target: Thioredoxin reductase 1, cytoplasmic (Rattus norvegicus) (UniProt O89049); test: qHTS Assay for Substrates of Mammalian Selenoprotein Thioredoxin Reductase 1 (TrxR1) (AID 488772);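 also: NADPH fluorescence in the first read after selenite addition and not the 8 min delta; series mostly up to about 57 µM; a drop in NADPH fluorescence below the no-compound background marks a TrxR1 substrate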
Method in brief: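 Quantitative HTS in Tris-HCl buffer at pH 7.5 with EDTA and Tween-20, using rat TrxR1, 400 uM NADPH and 400 uM selenite (final). A fall in initial NADPH fluorescence relative to background marked substrate behaviour.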

[6] = molecular target: Thioredoxin reductase 1, cytoplasmic (Rattus norvegicus) (UniProt O89049); test: qHTS Assay for Inhibitors of Mammalian Selenoprotein Thioredoxin Reductase 1 (TrxR1) (AID 488773); conditions: Potency: inhibition;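 also: drop in NADPH fluorescence over an 8 min run after selenite addition; series mostly up to about 57 µM; nearly all actives have a fitted effect of over 40% in size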
Method in brief: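 Steps: enzyme (90 nM) plus NADPH (400 uM final), 5 min at ~22 deg C; compound added, 15 min; selenite (400 uM final) added; fluorescence followed for 8 min. Concentration-response curves derived from the normalized delta values.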

[7] = molecular target: Flap endonuclease 1 (Homo sapiens) (UniProt P39748); test: qHTS Validation Assay for the Inhibitors of Human Flap endonuclease 1 (FEN1) (AID 488816)
Method in brief: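 FEN1, dispensed as a 10 nM reagent, was preincubated with pin-transferred compounds for 15 min at room temperature before substrate was added (50 nM final). Plates were read at 0 and 15 min, and a four-parameter Hill equation was fitted to the concentration-response data.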

[8] = molecular target: M-phase phosphoprotein 8 (Homo sapiens) (UniProt Q99549); test: qHTS Validation Assay for Inhibitors for MPP8 Chromodomain Interactions with Methylated Histone Tails (AID 488949);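 also: AlphaScreen signal from MPP8 chromodomain bound to biotinylated H3K9me3 peptide; top concentration of the series differs between compounds; nearly all actives have a fitted effect of over 55% in size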
Method in brief: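 AlphaScreen read-out: streptavidin donor and nickel chelate acceptor beads (final 10 ug/mL), 30 min in the dark at RT. Complex of 50 nM MPP8 and 50 nM b-H3(1-18)K9me3 peptide had been exposed to compounds for 30 min beforehand.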

[9] = molecular target: Chromobox protein homolog 1 (Homo sapiens) (UniProt P83916); test: qHTS Validation Assay for Inhibitors of HP1-beta Chromodomain Interactions with Methylated Histone Tails (AID 488953);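 also: loss of AlphaScreen luminescence from HP1-beta binding biotinylated H3K9me3 peptide; series mostly up to about 110 µM; nearly all actives have a fitted effect of over 50% in size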
Method in brief: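 HP1-beta (50 nM) preformed 30 min with biotinylated H3(1-18)K9me3 peptide (50 nM) in PBS pH 7.4, 0.01% Tween-20. Compounds added for 30 min at room temperature. Complex disruption read by AlphaScreen with streptavidin donor/nickel chelate acceptor beads (10 ug/mL each).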

[10] = molecular target: Methanococcus maripaludis chaperonin (MmCpn) (UniProt Q6LX38); test: High-Throughput Screening for Modulators of Cytosolic Chaperonin Activity: MmCpn Primary Screen (AID 488978);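 also: 50 nM MmCpn enzyme hydrolysing 30 µM ATP at 37 °C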
Method in brief: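 ADP formation read by HTRF Transcreener, 665/590 nm emission after 320 nm excitation. Enzyme: archaeal chaperonin at 50 nM final; substrate ATP 30 uM final; 10 min, 37C, after 5 min compound preincubation at RT.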

[11] = molecular target: Transient receptor potential cation channel subfamily V member 1 (Homo sapiens) (UniProt Q8NER1); test: HTS Assay for Compounds that Act as Enhancers of the Vanilloid Receptor 1 (AID 488979)
Method in brief: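 TRPV1-expressing cells loaded with Fluo-8 calcium dye; compounds added and calcium influx read kinetically for 3 min (agonist phase), then capsaicin at EC20 added and read 2 min more for enhancement. Fluorescence ex 480/em 520 nm.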

[12] = molecular target: Thyrotropin receptor (Homo sapiens) (UniProt P16473); test: qHTS Assay for Antagonists of the Thyroid Stimulating Hormone Receptor (AID 488980); also: series mostly up to about 58 µM
Method in brief: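 TSHR-HEK293 cells; 70 uM RO 20-1724 PDE inhibitor; compound + EC80 TSH (4 nM final); anti-cAMP cryptate antibody/cAMP-d2 in lysis buffer, 30 min RT; HTRF 665/620 nm read.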

[13] = molecular target: D(1A) dopamine receptor (Homo sapiens) (UniProt P21728); test: HTS Assay for Allosteric Agonists of the Human D1 Dopamine Receptor: Primary Screen for Agonists (AID 488981)
Method in brief: (§1)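 Tetracycline-induced HEK293 T-REx cells force-coupled to calcium signalling were incubated overnight at 30 C and dye-loaded at room temperature. Calcium flux over 180 s after compound addition flagged agonists; a further 180 s read after EC20 dopamine flagged potentiators.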

[14] = Validation screen for small molecules that induce genotoxicity in human embryonic kidney (HEK293T) cells expressing luciferase-tagged ELG1 (AID 493106)
Method in brief: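 HEK293T cells expressing luciferase-tagged ELG1, 2,000 cells/well, exposed to compound 16 hr at 37 °C, 5% CO2. Luciferase read after ONE-Glo, 30 min at room temperature; increased signal indicates genetic stress.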

[15] = molecular target: Thyrotropin-releasing hormone receptor (Homo sapiens) (UniProt P34981); test: qHTS for Small Molecule Agonists and Allosteric Enhancers of Human TRH Receptor: Validation Screen for Agonists (AID 493127;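 active = calcium activation more than 3 SD above the typical response in the agonist read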); conditions: TRH receptor agonist cell assay; at 2 µM; active compounds read high
Method in brief: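 TRHR cells loaded with fluo-8 calcium dye; FDSS kinetic fluorescence (Ex 480/Em 530) read at 1 s/cycle after 23 nL compound addition. Agonist-mode calcium response recorded before the 10 nM TRH (EC20) addition.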

[16] = molecular target: D(1A) dopamine receptor (Homo sapiens) (UniProt P21728); test: HTS Assay for Allosteric Agonists of the Human D1 Dopamine Receptor: Primary Screen for Antagonists (AID 488983);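 also: calcium flux response to an EC80 dopamine challenge measured with no-wash dye; nearly all actives have a fitted effect of over 65% in size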
Method in brief: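 Tetracycline-induced HEK293 T-REx D1 line, force-coupled to calcium flux, read with no-wash calcium dye. Compound added after 10 s baseline, read 180 s for agonism, then EC80 dopamine added and read a further 180 s.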

[17] = molecular target: ATPase family AAA domain-containing protein 5 (Homo sapiens) (UniProt Q96QE3); test: Validation screen for small molecules that inhibit ELG1-dependent DNA repair in human embryonic kidney (HEK293T) cells expressing luciferase-tagged ELG1 (AID 493107);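 also: cells co-treated with the DNA-damaging agent 5-fluorouridine alongside compound; series mostly up to about 46 µM; inhibitors lower the ELG1-luciferase luminescence signal; nearly all actives have a fitted effect of over 70% in size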
Method in brief: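 HEK293T cells expressing luciferase-tagged ELG1, 2,000 per well, treated with 5-fluorouridine plus compound for 16 h at 37 C. ONE-Glo luminescence after 30 min at room temperature reports ELG1 reporter level.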

[18] = molecular target: D(1A) dopamine receptor (Homo sapiens) (UniProt P21728); test: HTS Assay for Allosteric Agonists of the Human D1 Dopamine Receptor: Primary Screen for Potentiators (AID 488982)
Method in brief: as §1

Sequence of Thioredoxin reductase 1, cytoplasmic (Rattus norvegicus) (O89049 whole entry, looked up): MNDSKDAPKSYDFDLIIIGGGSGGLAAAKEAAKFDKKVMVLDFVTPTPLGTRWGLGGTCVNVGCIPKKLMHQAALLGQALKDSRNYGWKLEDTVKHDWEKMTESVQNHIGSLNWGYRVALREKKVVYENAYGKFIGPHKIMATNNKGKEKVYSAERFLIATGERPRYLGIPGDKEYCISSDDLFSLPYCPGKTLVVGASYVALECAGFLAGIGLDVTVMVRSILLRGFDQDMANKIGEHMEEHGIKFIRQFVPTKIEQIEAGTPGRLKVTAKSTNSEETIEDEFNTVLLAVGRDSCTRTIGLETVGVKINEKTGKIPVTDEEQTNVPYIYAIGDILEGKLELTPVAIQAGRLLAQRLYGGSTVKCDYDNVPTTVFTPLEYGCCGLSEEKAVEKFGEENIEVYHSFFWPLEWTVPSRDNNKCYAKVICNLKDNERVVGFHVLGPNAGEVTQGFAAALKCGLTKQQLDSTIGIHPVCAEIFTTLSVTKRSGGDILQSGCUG
Sequence of Beta-2 adrenergic receptor (Homo sapiens) (P07550 whole entry, looked up): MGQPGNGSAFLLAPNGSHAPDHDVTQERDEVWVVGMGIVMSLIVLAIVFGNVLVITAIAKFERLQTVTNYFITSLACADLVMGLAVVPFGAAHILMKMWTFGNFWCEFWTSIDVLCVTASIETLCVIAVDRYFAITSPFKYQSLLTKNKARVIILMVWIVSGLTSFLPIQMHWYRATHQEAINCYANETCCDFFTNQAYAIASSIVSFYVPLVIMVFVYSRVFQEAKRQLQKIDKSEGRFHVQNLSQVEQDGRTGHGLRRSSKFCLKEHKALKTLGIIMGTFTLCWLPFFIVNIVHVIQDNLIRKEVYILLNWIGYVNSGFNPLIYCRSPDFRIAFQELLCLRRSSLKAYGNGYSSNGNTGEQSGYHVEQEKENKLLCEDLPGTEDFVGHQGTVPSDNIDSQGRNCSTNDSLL
Sequence of Thyrotropin receptor (Homo sapiens) (P16473 whole entry, looked up): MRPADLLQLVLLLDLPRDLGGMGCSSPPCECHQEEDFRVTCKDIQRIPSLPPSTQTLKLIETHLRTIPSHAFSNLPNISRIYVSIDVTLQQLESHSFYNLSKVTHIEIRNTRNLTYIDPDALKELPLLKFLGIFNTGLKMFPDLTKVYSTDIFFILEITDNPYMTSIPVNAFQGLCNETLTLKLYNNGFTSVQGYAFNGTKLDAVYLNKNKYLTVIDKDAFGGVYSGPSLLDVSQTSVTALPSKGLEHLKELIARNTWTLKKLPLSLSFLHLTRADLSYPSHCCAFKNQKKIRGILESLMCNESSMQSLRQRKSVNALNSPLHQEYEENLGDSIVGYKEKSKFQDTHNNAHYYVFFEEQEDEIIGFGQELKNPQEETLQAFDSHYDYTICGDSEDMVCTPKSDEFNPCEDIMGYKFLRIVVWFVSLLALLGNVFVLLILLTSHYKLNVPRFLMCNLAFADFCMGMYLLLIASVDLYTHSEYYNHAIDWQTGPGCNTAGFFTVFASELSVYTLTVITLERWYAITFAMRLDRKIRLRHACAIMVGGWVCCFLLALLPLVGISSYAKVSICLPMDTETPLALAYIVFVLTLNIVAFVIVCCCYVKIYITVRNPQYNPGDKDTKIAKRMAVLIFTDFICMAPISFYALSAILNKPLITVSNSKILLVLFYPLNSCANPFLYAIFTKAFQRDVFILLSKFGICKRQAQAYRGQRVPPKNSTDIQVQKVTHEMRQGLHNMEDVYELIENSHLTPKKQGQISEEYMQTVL
Sequence of M-phase phosphoprotein 8 (Homo sapiens) (Q99549 whole entry, looked up): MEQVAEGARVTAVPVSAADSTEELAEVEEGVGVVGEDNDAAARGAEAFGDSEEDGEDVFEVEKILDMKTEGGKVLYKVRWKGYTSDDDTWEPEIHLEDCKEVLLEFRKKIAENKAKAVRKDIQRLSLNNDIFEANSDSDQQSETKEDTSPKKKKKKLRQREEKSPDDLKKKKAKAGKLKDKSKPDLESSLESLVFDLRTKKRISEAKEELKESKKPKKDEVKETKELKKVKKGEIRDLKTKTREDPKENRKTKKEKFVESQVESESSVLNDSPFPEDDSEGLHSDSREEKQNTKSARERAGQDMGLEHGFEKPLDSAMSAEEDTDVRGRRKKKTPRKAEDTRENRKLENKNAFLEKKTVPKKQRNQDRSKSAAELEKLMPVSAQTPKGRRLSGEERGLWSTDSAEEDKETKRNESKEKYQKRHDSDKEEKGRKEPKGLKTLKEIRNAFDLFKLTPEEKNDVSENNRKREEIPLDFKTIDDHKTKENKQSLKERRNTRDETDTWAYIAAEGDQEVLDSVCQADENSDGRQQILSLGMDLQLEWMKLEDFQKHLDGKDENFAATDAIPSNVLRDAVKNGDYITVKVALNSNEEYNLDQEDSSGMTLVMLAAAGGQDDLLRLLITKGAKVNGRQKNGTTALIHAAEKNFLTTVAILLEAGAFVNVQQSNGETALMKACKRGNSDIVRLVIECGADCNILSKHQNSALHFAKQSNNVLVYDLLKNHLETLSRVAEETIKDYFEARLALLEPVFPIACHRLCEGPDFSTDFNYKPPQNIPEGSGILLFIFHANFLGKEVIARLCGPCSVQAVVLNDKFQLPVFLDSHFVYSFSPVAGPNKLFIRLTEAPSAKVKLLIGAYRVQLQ
Sequence of ATP-dependent 6-phosphofructokinase (Trypanosoma brucei brucei) (O15648 whole entry, looked up): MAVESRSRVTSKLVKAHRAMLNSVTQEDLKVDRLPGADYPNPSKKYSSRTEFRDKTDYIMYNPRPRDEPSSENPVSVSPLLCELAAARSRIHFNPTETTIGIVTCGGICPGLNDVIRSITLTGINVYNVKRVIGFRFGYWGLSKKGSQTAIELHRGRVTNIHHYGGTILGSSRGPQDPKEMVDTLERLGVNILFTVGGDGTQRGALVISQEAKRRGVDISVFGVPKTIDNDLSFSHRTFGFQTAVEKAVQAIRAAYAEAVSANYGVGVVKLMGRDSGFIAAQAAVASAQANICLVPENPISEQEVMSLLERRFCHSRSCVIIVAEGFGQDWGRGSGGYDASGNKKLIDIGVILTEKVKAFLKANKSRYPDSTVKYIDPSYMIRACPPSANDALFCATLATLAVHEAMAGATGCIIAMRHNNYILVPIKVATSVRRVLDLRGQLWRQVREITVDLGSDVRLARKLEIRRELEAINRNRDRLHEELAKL
Sequence of Transient receptor potential cation channel subfamily V member 1 (Homo sapiens) (Q8NER1 whole entry, looked up): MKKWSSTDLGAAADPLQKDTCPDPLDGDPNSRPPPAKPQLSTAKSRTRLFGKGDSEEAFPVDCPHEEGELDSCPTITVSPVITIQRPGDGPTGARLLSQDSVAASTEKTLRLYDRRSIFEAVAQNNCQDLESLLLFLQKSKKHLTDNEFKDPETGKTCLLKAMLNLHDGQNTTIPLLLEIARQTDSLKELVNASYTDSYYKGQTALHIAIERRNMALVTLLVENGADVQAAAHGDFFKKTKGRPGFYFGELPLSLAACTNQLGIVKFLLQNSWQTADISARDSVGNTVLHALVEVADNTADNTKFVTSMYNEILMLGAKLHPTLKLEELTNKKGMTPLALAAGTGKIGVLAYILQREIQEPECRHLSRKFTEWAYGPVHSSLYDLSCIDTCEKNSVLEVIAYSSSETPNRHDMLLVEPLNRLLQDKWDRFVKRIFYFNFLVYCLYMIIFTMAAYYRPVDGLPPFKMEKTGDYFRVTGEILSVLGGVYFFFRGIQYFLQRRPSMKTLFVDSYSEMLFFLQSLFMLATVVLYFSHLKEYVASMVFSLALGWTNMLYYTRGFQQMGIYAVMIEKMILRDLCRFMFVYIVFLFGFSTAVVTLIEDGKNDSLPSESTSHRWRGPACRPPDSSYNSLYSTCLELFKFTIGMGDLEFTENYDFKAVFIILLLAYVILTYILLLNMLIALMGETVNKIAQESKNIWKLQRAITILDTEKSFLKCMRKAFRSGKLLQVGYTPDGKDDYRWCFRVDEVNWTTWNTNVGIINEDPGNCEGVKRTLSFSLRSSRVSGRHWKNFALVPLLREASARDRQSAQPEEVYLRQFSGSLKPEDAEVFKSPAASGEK
Sequence of D(1A) dopamine receptor (Homo sapiens) (P21728 whole entry, looked up): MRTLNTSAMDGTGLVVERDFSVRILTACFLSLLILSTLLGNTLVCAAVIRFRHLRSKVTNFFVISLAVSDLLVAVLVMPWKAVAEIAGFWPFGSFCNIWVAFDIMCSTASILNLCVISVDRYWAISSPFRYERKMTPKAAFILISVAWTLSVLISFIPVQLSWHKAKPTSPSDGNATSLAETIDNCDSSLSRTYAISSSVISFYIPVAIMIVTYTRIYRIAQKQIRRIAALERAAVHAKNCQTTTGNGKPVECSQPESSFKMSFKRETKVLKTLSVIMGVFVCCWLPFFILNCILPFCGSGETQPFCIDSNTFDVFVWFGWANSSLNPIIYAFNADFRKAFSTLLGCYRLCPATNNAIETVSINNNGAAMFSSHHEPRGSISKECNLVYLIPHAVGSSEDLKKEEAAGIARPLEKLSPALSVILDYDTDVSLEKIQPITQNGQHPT
Sequence of Thyrotropin-releasing hormone receptor (Homo sapiens) (P34981 whole entry, looked up): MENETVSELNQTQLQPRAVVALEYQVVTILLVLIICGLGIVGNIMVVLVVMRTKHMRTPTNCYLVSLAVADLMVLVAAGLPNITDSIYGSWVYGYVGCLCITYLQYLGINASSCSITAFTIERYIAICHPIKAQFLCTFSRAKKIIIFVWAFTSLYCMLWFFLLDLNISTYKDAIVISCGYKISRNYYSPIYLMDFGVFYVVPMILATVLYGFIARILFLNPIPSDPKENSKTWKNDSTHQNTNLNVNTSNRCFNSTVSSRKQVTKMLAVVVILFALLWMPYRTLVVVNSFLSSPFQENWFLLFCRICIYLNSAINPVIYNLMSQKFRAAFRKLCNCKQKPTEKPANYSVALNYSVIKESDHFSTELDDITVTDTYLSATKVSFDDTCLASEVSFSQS
Sequence of Chromobox protein homolog 1 (Homo sapiens) (P83916 whole entry, looked up): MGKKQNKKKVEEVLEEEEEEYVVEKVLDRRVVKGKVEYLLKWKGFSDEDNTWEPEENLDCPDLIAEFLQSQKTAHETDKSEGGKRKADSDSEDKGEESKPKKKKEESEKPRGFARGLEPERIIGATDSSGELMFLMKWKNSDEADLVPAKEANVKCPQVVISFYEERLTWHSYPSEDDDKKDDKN

SMILES	outcome [1]	Potency [2]	Potency [3]	Potency [4]	outcome [5]	Potency [6]	Potency [7]	Potency [8]	Potency [9]	outcome [10]	outcome [11]	outcome [12]	Potency [13]	Potency [14]	activation [15]	Potency [16]	Potency [17]	Potency [18]
N[C@H](C(=O)O)[C@H](O)C(=O)O	inactive	inactive	inactive	inactive	inactive	inactive	inactive	inactive	inactive	inactive	inactive	inactive	inactive	inactive	0.0625%	–	–	–
CC1CCN=C(N)S1 (stereo unspecified)	inactive	inactive	inactive	inactive	inactive	inactive	inactive	inactive	inactive	inactive	inactive	inactive	inactive	inactive	-2.88%	inactive	inactive	–
N=C(N)c1ccccc1	inactive	inactive	inactive	inactive	inactive	inactive	inactive	inactive	inactive	inactive	inactive	inactive	inactive	inactive	1.19%	inactive	inactive	inactive
CN(C)CCC(c1ccc(Br)cc1)c1ccccn1 (stereo unspecified)	inactive	inactive	inactive	inactive	inactive	inactive	inactive	inactive	inactive	inactive	inactive	–	inactive	–	–	inactive	inactive	inactive
CCCCCCN(CCCCCC)C(=O)Cc1c(-c2ccc(F)cc2)[nH]c2ccccc12	inactive	inactive	3.7 µM (active)	5.22 µM (active)	inactive	inactive	inactive	inactive	inactive	inactive	inactive	inactive	inactive	inactive	–	inactive	inactive	inactive
C#CCn1c(=O)c2c(ncn2C)n(C)c1=O	inactive	inactive	inactive	inactive	inactive	inactive	inactive	inactive	inactive	inactive	inactive	inactive	inactive	inactive	0.938%	inactive	inactive	inactive
CSC(N)=NCCC[C@H](N)C(=O)O	inactive	inactive	inactive	inactive	inactive	inactive	inactive	inactive	inactive	inactive	inactive	inactive	inactive	inactive	0.75%	inactive	inactive	inactive
C#CC(N)CCC(=O)O (stereo unspecified)	inactive	inactive	inactive	inactive	inactive	inactive	inactive	inactive	inactive	inactive	inactive	inactive	inactive	inactive	0.625%	inactive	inactive	inactive
